For test [1], the target named is POU1 (OCT1 POU domain) (human, UniProt P14859 260-458). Put plainly: EMSA-SELEX-seq; no BOB1; 20 mM Tris-HCl pH 7.6, 140 mM NaCl, 10% glycerol, 0.5 mM EDTA, 0.05% Triton X-100, 0.1 mg/mL BSA, 0.1 mg/mL poly(dI-dC), 5 mM DTT, room temperature, 20 min; high values mean tight binding. Particulars: protein: recombinant; dsDNA, one strand shown. In short, it runs like this:
(§1)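 Binding preference is reported as the percentage of sequenced 8-mers that match a motif pattern. Tagged POU-domain proteins were made in E. coli BL21, purified under denaturing conditions and renatured. A 30 ng portion was combined with 300 ng of a PCR-amplified double-stranded random 35-nt library, with or without 28 ng coactivator protein, in 20 μL Tris–HCl pH 7.6 binding buffer for 20 min at RT. Complex bands were excised from native 6% PAGE, eluted and PCR-amplified over four rounds before Illumina sequencing.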

In test [2] the target is T1, POU2 (OCT2 POU domain) (human, UniProt P09086 175-386).
T1 sequence: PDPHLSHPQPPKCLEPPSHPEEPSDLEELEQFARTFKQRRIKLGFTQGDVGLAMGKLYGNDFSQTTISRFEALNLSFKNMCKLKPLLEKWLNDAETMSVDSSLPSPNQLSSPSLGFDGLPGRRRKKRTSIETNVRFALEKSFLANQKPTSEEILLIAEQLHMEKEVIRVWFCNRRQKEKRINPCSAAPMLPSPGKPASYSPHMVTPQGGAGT
The description is as above. To be noted: protein: recombinant; dsDNA, one strand shown. In short, it runs like this:
as §1

For test [3], the target named is POU1 (OCT1 POU domain);BOB1 (OBF1, OCA-B) (human;human, UniProt P14859;Q16633 260-458;1-256, |). Put plainly: EMSA-SELEX-seq; with BOB1 (ternary complex band); 20 mM Tris-HCl pH 7.6, 140 mM NaCl, 10% glycerol, 0.5 mM EDTA, 0.05% Triton X-100, 0.1 mg/mL BSA, 0.1 mg/mL poly(dI-dC), 5 mM DTT, room temperature, 20 min; high values mean tight binding. Particulars: protein: recombinant;recombinant; copies: 1;1; dsDNA, one strand shown. The procedure, abridged: as §1

The target in test [4] is T2, POU2 (OCT2 POU domain);BOB1 (OBF1, OCA-B) (human;human, UniProt P09086;Q16633 175-386;1-256, |).
T2 sequence 1: T1 sequence
T2 sequence 2: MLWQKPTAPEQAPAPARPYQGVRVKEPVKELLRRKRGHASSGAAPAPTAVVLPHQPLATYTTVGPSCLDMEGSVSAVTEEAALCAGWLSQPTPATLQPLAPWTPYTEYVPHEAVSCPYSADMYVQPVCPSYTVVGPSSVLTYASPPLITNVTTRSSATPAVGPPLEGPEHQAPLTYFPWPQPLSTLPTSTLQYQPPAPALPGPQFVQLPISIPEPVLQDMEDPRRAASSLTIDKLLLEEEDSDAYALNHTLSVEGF
Described as above. To be noted: protein: recombinant;recombinant; copies: 1;1; dsDNA, one strand shown. The procedure, abridged:
as §1

POU1 (OCT1 POU domain), sequence (P14859 260-458): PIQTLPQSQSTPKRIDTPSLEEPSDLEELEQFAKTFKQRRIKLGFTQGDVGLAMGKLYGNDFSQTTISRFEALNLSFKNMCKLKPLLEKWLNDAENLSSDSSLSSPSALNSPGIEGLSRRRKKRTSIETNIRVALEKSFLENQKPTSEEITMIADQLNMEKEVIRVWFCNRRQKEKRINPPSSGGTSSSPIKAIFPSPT

In the case of AACTTAAG, the binding signal in test [1] was 0.0351 % of ANNNNAAN 8-mers; in test [2] it was 0.042 % of ANNNNAAN 8-mers; in test [3], 0.0363 % of ANNNNAAN 8-mers; in test [4] it was 0.0363 % of ANNNNAAN 8-mers.
With AGATCAAG, the binding signal is 0.0305 % of ANNNNAAN 8-mers in test [1], 0.0397 % of ANNNNAAN 8-mers in test [2], 0.0273 % of ANNNNAAN 8-mers in test [3] and 0.0272 % of ANNNNAAN 8-mers in test [4].
On the same counts, the results for ATGGTAAT are 1.27 % of ANNNNAAN 8-mers, 1.28 % of ANNNNAAN 8-mers, 0.202 % of ANNNNAAN 8-mers and 0.219 % of ANNNNAAN 8-mers.
Taken in the same sequence, the figures for ACAAGAAA were 0.0366 % of ANNNNAAN 8-mers, 0.0437 % of ANNNNAAN 8-mers, 0.0386 % of ANNNNAAN 8-mers and 0.0322 % of ANNNNAAN 8-mers.
On the same counts, the results for AGCTCAAA are 0.0252 % of ANNNNAAN 8-mers, 0.0213 % of ANNNNAAN 8-mers, 0.0242 % of ANNNNAAN 8-mers and 0.0264 % of ANNNNAAN 8-mers.
ATGGAAAA: the binding signal in test [1] is 0.233 % of ANNNNAAN 8-mers; in test [2] it was 0.162 % of ANNNNAAN 8-mers; in test [3], 0.289 % of ANNNNAAN 8-mers; in test [4], 0.147 % of ANNNNAAN 8-mers.
As for AGAAGAAA, the binding signal in test [1] is 0.0507 % of ANNNNAAN 8-mers; in test [2], 0.0685 % of ANNNNAAN 8-mers; in test [3], 0.055 % of ANNNNAAN 8-mers; in test [4], 0.0471 % of ANNNNAAN 8-mers.
On the same counts, the results for AATCAAAC are 0.0526 % of ANNNNAAN 8-mers, 0.057 % of ANNNNAAN 8-mers, 0.0765 % of ANNNNAAN 8-mers and 0.0405 % of ANNNNAAN 8-mers.
On the same counts, the results for ATGGCAAT are 0.0545 % of ANNNNAAN 8-mers, 0.0719 % of ANNNNAAN 8-mers, 0.0484 % of ANNNNAAN 8-mers and 0.0578 % of ANNNNAAN 8-mers.
On the same counts, the results for ACGTCAAC are 0.013 % of ANNNNAAN 8-mers, 0.0173 % of ANNNNAAN 8-mers, 0.0187 % of ANNNNAAN 8-mers and 0.0165 % of ANNNNAAN 8-mers.
Regarding ATATAAAC, the binding signal in test [1] was 0.0637 % of ANNNNAAN 8-mers; in test [2], 0.0719 % of ANNNNAAN 8-mers; in test [3], 0.055 % of ANNNNAAN 8-mers; in test [4], 0.0652 % of ANNNNAAN 8-mers.
On the same counts, the results for ACTCGAAC are 0.016 % of ANNNNAAN 8-mers, 0.0184 % of ANNNNAAN 8-mers, 0.0113 % of ANNNNAAN 8-mers and 0.0198 % of ANNNNAAN 8-mers.
Taken in the same sequence, the figures for AGGATAAC were 0.0263 % of ANNNNAAN 8-mers, 0.0437 % of ANNNNAAN 8-mers, 0.0293 % of ANNNNAAN 8-mers and 0.0355 % of ANNNNAAN 8-mers.
Taken in the same sequence, the figures for AGCAAAAA were 0.0831 % of ANNNNAAN 8-mers, 0.0604 % of ANNNNAAN 8-mers, 0.11 % of ANNNNAAN 8-mers and 0.0644 % of ANNNNAAN 8-mers.
Take AGCGGAAC: the binding signal is 0.0183 % of ANNNNAAN 8-mers in test [1], 0.0224 % of ANNNNAAN 8-mers in test [2], 0.0129 % of ANNNNAAN 8-mers in test [3] and 0.0157 % of ANNNNAAN 8-mers in test [4].
As to AATGGAAT, the binding signal is 0.138 % of ANNNNAAN 8-mers in test [1], 0.212 % of ANNNNAAN 8-mers in test [2], 0.125 % of ANNNNAAN 8-mers in test [3] and 0.147 % of ANNNNAAN 8-mers in test [4].
Taken in the same sequence, the figures for AGCACAAA were 0.0256 % of ANNNNAAN 8-mers, 0.0242 % of ANNNNAAN 8-mers, 0.0277 % of ANNNNAAN 8-mers and 0.033 % of ANNNNAAN 8-mers.
Taken in the same sequence, the figures for ATTTCAAG were 0.0542 % of ANNNNAAN 8-mers, 0.0495 % of ANNNNAAN 8-mers, 0.055 % of ANNNNAAN 8-mers and 0.0561 % of ANNNNAAN 8-mers.
On the same counts, the results for AGTAAAAC are 0.0427 % of ANNNNAAN 8-mers, 0.0391 % of ANNNNAAN 8-mers, 0.0663 % of ANNNNAAN 8-mers and 0.0454 % of ANNNNAAN 8-mers.
On to ACTGGAAA, for which the binding signal in test [1] was 0.0362 % of ANNNNAAN 8-mers; in test [2], 0.0328 % of ANNNNAAN 8-mers; in test [3] it was 0.0375 % of ANNNNAAN 8-mers; in test [4], 0.0429 % of ANNNNAAN 8-mers.
Regarding AGCTTAAT, the binding signal in test [1] is 0.0645 % of ANNNNAAN 8-mers; in test [2], 0.0972 % of ANNNNAAN 8-mers; in test [3], 0.0449 % of ANNNNAAN 8-mers; in test [4] it was 0.0578 % of ANNNNAAN 8-mers.
In the case of AGGACAAC, the binding signal in test [1] is 0.0198 % of ANNNNAAN 8-mers; in test [2], 0.0305 % of ANNNNAAN 8-mers; in test [3], 0.0187 % of ANNNNAAN 8-mers; in test [4] it was 0.0206 % of ANNNNAAN 8-mers.
As for ATTTTAAG, the binding signal in test [1] was 0.108 % of ANNNNAAN 8-mers; in test [2] it was 0.131 % of ANNNNAAN 8-mers; in test [3] it was 0.0964 % of ANNNNAAN 8-mers; in test [4] it was 0.101 % of ANNNNAAN 8-mers.
Taken in the same sequence, the figures for AGATAAAG were 0.0439 % of ANNNNAAN 8-mers, 0.0495 % of ANNNNAAN 8-mers, 0.0359 % of ANNNNAAN 8-mers and 0.0281 % of ANNNNAAN 8-mers.
Turning to ACATTAAT, the binding signal is 0.165 % of ANNNNAAN 8-mers in test [1], 0.215 % of ANNNNAAN 8-mers in test [2], 0.0777 % of ANNNNAAN 8-mers in test [3] and 0.102 % of ANNNNAAN 8-mers in test [4].
For the sequence AAGCTAAA, the binding signal in test [1] is 0.0347 % of ANNNNAAN 8-mers; in test [2], 0.0449 % of ANNNNAAN 8-mers; in test [3] it was 0.0453 % of ANNNNAAN 8-mers; in test [4], 0.0347 % of ANNNNAAN 8-mers.
For ACTCAAAG, the binding signal in test [1] is 0.0336 % of ANNNNAAN 8-mers; in test [2] it was 0.0242 % of ANNNNAAN 8-mers; in test [3] it was 0.0367 % of ANNNNAAN 8-mers; in test [4], 0.0165 % of ANNNNAAN 8-mers.
On the same counts, the results for AGCAGAAG are 0.0233 % of ANNNNAAN 8-mers, 0.0207 % of ANNNNAAN 8-mers, 0.0308 % of ANNNNAAN 8-mers and 0.0264 % of ANNNNAAN 8-mers.
In the case of AATTAAAC, the binding signal in test [1] is 0.14 % of ANNNNAAN 8-mers; in test [2], 0.194 % of ANNNNAAN 8-mers; in test [3] it was 0.0905 % of ANNNNAAN 8-mers; in test [4], 0.0966 % of ANNNNAAN 8-mers.
On to AGTATAAT, for which the binding signal was 0.192 % of ANNNNAAN 8-mers in test [1], 0.289 % of ANNNNAAN 8-mers in test [2], 0.0866 % of ANNNNAAN 8-mers in test [3] and 0.121 % of ANNNNAAN 8-mers in test [4].

For the origin of these results see PMC10812921, “Transcriptional Coactivator BOB1 (OBF1, OCA-B) Modulates the Specificity of DNA Recognition by the POU-Domain Factors OCT1 and OCT2 in a Monomeric Configuration”.
